Results from PubChem BioAssay AID1159580 (chemical genetic matrix, 2015).
Where “and” joins values, the source holds several entries; their conditions need not be identical. Equal entries are not always repeated. Hit rate of the full screen: of about 5,500 compounds, about 2,000 (36%) were called active. Not shown: some 18% with an inconclusive outcome. Cut-off read from the data, not from the text of the source: active = normalized growth mostly below about 0.91 (no sharp cut-off); inconclusive = no clear call, values can overlap the other calls; inactive = mostly above about 0.92. This is one part of the list.

Assay: chemical genetic growth profiling, strain panel (AID 1159580);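 note: tested at 20 µM; growth read once vehicle control cultures reached saturation at 30 °C; 1 = growth at the plate median or of vehicle wells; lower values mean less growth of the strain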
Details: S. cerevisiae deletion strains, growth OD

Measured: normalized growth

CC[C@@]1(O)C[C@H](O[C@H]2C[C@H](N(C)C)[C@H](O)[C@H](C)O2)c2c(cc3c(c2O)C(=O)c2c(O)ccc(O)c2C3=O)[C@H]1C(=O)OC
0.113 (active) and 0.995 (inactive): locus YHR030C, strain SLT2, stronger effect = lower value
active: locus YAL021C, strain ccr4, stronger effect = lower value 0.83 | locus YAL026C, strain drs2, stronger effect = lower value 0.813 | locus YAL030W, strain snc1, stronger effect = lower value 0.919 | locus YBL061C, strain skt5, stronger effect = lower value 0.875 | locus YBR021W, strain FUR4, stronger effect = lower value 0.143 | locus YBR023C, strain chs3, stronger effect = lower value 1.52 [resistant] | locus YBR229C, strain ROT2, stronger effect = lower value 0.152 | locus YBR231C, strain swc5, stronger effect = lower value 0.794 | locus YBR279W, strain paf1, stronger effect = lower value 0.901 | locus YCL011C, strain gbp2, stronger effect = lower value 0.0988 | locus YCL016C, strain dcc1, stronger effect = lower value 0.893 | locus YCL029C, strain bik1, stronger effect = lower value 0.205 | locus YDL035C, strain GPR1, stronger effect = lower value 0.0755 | locus YDL074C, strain BRE1, stronger effect = lower value 0.141 | locus YDL101C, strain DUN1, stronger effect = lower value 0.0945 | locus YDL134C, strain PPH21, stronger effect = lower value 0.0874 | locus YDL192W, strain arf1, stronger effect = lower value 0.106 | locus YDR069C, strain doa4, stronger effect = lower value 0.68 | locus YDR101C, strain arx1, stronger effect = lower value 0.18 | locus YDR137W, strain rgp1, stronger effect = lower value 0.703 | locus YDR150W, strain NUM1, stronger effect = lower value 0.112 | locus YDR162C, strain NBP2, stronger effect = lower value 0.0578 | locus YDR297W, strain sur2, stronger effect = lower value 0.873 | locus YDR318W, strain mcm21, stronger effect = lower value 0.125 | locus YDR334W, strain swr1, stronger effect = lower value 0.816 | locus YDR335W, strain msn5, stronger effect = lower value 0.854 | locus YDR388W, stronger effect = lower value 0.0868 | locus YDR502C, strain sam2, stronger effect = lower value 0.125 | locus YEL037C, strain rad23, stronger effect = lower value 0.874 | locus YEL061C, strain CIN8 (second series), stronger effect = lower value 0.879 | locus YEL061C, strain CIN8, stronger effect = lower value 0.071 | locus YER015W, strain faa2, stronger effect = lower value 0.821 | locus YER110C, stronger effect = lower value 0.559 | locus YER111C, strain swi4, stronger effect = lower value 0.767 | locus YER155C, strain BEM2 (second series), stronger effect = lower value 0.848 | locus YER155C, strain BEM2, stronger effect = lower value 0.144 | locus YER167W, strain BCK2, stronger effect = lower value 0.0725 | locus YFR010W, strain ubp6, stronger effect = lower value 0.813 | locus YGL086W, strain mad1, stronger effect = lower value 0.281 | locus YGL173C, strain kem1, stronger effect = lower value 0.716 | locus YGL248W, strain PDE1, stronger effect = lower value 0.0787 | locus YGL253W, strain hxk2, stronger effect = lower value 0.86 | locus YGR078C, strain PAC10, stronger effect = lower value 0.0806 | locus YGR135W, strain pre9, stronger effect = lower value 0.0948 | locus YGR252W, strain gcn5, stronger effect = lower value 0.225 | locus YHR027C, strain rpn1, stronger effect = lower value 0.812 | locus YHR079C, strain IRE1 (second series), stronger effect = lower value 0.477 | locus YHR094C, strain hxt1, stronger effect = lower value 0.402 | locus YHR129C, strain ARP1, stronger effect = lower value 0.0918 | locus YHR142W, strain chs7, stronger effect = lower value 0.745 | locus YHR200W, strain rpn10, stronger effect = lower value 0.0997 | locus YIL066C, strain RNR3, stronger effect = lower value 0.073 | locus YIL073C, strain SPO22, stronger effect = lower value 0.134 | locus YIR030C, strain dcg1, stronger effect = lower value 0.179 | locus YJL092W, strain hpr5, stronger effect = lower value 0.905 | locus YJL095W, strain BCK1 (second series), stronger effect = lower value 0.877 | locus YJL134W, strain LCB3, stronger effect = lower value 0.167 | locus YJL164C, strain tpk1, stronger effect = lower value 0.832 | locus YJL166W, strain qcr8, stronger effect = lower value 0.875 | locus YJL168C, strain set2, stronger effect = lower value 0.272 | locus YJL187C, strain SWE1 (second series), stronger effect = lower value 0.0876 | locus YJR043C, strain POL32, stronger effect = lower value 0.113
inactive: locus YBR009C, strain hhf1, stronger effect = lower value 0.924 | locus YBR171W, strain sec66, stronger effect = lower value 1.03 | locus YCL069W, strain vba3, stronger effect = lower value 0.948 | locus YCR088W, strain abp1, stronger effect = lower value 0.954 | locus YDL005C, strain med2, stronger effect = lower value 1.03 | locus YDL040C, strain nat1, stronger effect = lower value 0.962 | locus YDL185W, strain tfp1, stronger effect = lower value 0.956 | locus YDR001C, strain nth1, stronger effect = lower value 0.932 | locus YDR159W, strain sac3, stronger effect = lower value 0.906 | locus YDR195W, strain ref2 1.05 | locus YDR392W, strain spt3, stronger effect = lower value 0.823 | locus YEL003W, strain gim4, stronger effect = lower value 0.942 | locus YER016W, strain bim1, stronger effect = lower value 0.954 | locus YGL078C, strain dbp3, stronger effect = lower value 0.973 | locus YGL167C, strain pmr1, stronger effect = lower value 0.955 | locus YGL227W, strain vid30, stronger effect = lower value 1.02 | locus YGL240W, strain doc1, stronger effect = lower value 0.966 | locus YHR013C, strain ard1, stronger effect = lower value 0.935 | locus YHR079C, strain IRE1, stronger effect = lower value 0.987 | locus YIL125W, strain kgd1, stronger effect = lower value 0.959 | locus YJL115W, strain asf1, stronger effect = lower value 0.947 | locus YJL129C, strain trk1, stronger effect = lower value 1.05 | locus YJL154C, strain vps35, stronger effect = lower value 0.929
0.121 (active) and 0.997 (inactive): locus YJL095W, strain BCK1, stronger effect = lower value
